Here are results for 61 compounds from PubChem BioAssay AID372 (MTDP, 2006).

The structures appear in SMILES notation. Out of some 100,000 compounds screened, about 770 (0.77%) were called active. What follows is part of a selection rich in actives, with near analogues and random picks from the rest. Unmarked numbers belong to inactive results. Rule as the data show it: active = inhibition above about 50%; inactive = the rest.

The target of the experiment is Gag-Pol polyprotein (Human immunodeficiency virus type 1 group M subtype B (isolate HXB2)) (UniProt P04585). Kind of experiment: RNase H inhibition, HIV 1 Gag Pol polyprotein, FRET biochemical assay, screening (AID 372). The following applies: HIV-1 RT RNase H, FRET RNA/DNA substrate fluorescence; at 10 µM; stronger effect = higher value.
Regarding `N#C/C(=C\c1ccccc1)C(=O)Nc1ccccc1Br`, the inhibition was 9%.

On to `COc1ccc(CNC(=O)C(=O)Nc2ccccc2F)cc1`, for which the inhibition was 15%.

`O=C(Nc1ncc(Cc2cccc([N+](=O)[O-])c2)s1)c1cccc([N+](=O)[O-])c1`: the inhibition is 11%.

`COc1cccc(NC(=O)Nc2nnc(-c3ccccc3F)s2)c1`: the inhibition was 53% (active).

Regarding `Cc1ccc(C(=O)Oc2ccc(Cl)cc2C)cc1`, the inhibition was 2%.

Regarding `O=c1/c(=C/c2ccc(-c3ccccc3)o2)sc2nc3ccccc3n12`, the inhibition was 9%.

On to `Cc1cc(C)c(C=Nc2cc([N+](=O)[O-])ccc2C)c(C)c1`, for which the inhibition was 11%.

Consider `CCOc1ccc(N2C(=O)/C(=C/c3ccc(N(CC)CC)o3)C(=O)NC2=S)cc1`, for which the inhibition is 21%.

With `O=C(NC(=S)Nc1ccc(O)c(-c2nc3ccccc3s2)c1)c1cccs1`, the inhibition is 19%.

Consider `CCc1ccc(OCCCCCCN2CCOCC2)cc1`, for which the inhibition is 8%.

With `O=C(N/N=C/c1ccncc1)c1cccc(I)c1`, the inhibition was 0%.

Regarding `Cn1c(O)c(C(=NCc2ccccc2)c2ccccc2)c(=O)n(C)c1=O`, the inhibition was 8%.

For `COc1cc(/C=C2/SC(=S)NC2=O)cc(Cl)c1OCC(C)COc1ccccc1` (stereo unspecified), the inhibition was 50% (active).

Take `O=C(N/N=C\c1cc(Br)ccc1O)c1cnccn1`: the inhibition is 7%.

On to `Cc1ccc(C(C)C)c(OCC(=O)N2CCN(c3ccc([N+](=O)[O-])cc3Cl)CC2)c1`, for which the inhibition is 21%.

On to `Cc1ccc(-c2nc3cc(Cl)cc(Cl)c3o2)cc1N`, for which the inhibition is 0%.

As for `COc1ccc(CCNC(=O)COc2ccc(Cl)cc2Br)cc1OC`, the inhibition is 54% (active).

Regarding `O=C(NNc1nc(Nc2ccccc2)nc(N2CCOCC2)n1)Nc1ccc(Cl)cc1`, the inhibition was 72% (active).

With `O=C(CC1SC(=Nc2ccccc2)N(c2ccccc2)C1=O)Nc1ccc(F)cc1` (stereo unspecified), the inhibition is 14%.

For `COc1ccc(C(=O)Nc2ccc(NC(=O)c3cc4ccccc4o3)c(OC)c2)cc1Br`, the inhibition was 6%.

Consider `COc1cccc(C=C2C(=O)c3ccccc3C2=O)c1`, for which the inhibition is 0%.

Take `CCOC(=O)C1=C(C)NC(C)=C(C(=O)OC)C1c1ccc([N+](=O)[O-])cc1` (stereo unspecified): the inhibition was 16%.

As for `COc1cccc(OCCOC(=O)Nc2ccc(Cl)c(Cl)c2)c1`, the inhibition is 50% (active).

In the case of `CC(=O)NC(c1ccccc1)C1C(=O)N(c2ccccc2)N=C1C` (stereo unspecified), the inhibition is 4%.

Turning to `Cc1ccccc1NC(=O)c1c(NC(=O)c2ccco2)sc2c1CCC(C)C2` (stereo unspecified), the inhibition is 51% (active).

Take `CCOc1ccc(/C=N/n2c(-c3ccc(OC)cc3)n[nH]c2=S)cc1OC`: the inhibition was 12%.

Consider `O=C(COc1ccc(Br)cc1Cl)Nc1ccccc1F`, for which the inhibition is 51% (active).

With `COc1cc([N+](=O)[O-])ccc1NC(=S)NC(=O)/C=C/c1ccccc1`, the inhibition was 12%.

Turning to `COc1ccc(CCNC(=O)COc2ccc(Br)cc2Cl)cc1OC`, the inhibition was 53% (active).

Regarding `O=C(CCc1ccccc1)Nc1cc(C(=O)O)cc(C(=O)O)c1`, the inhibition is 36%.

Regarding `COc1ccc(C(=O)NC(=S)Nc2ccc3oc(-c4cccc(F)c4)nc3c2)cc1OC`, the inhibition was 7%.

`COc1ccc(NC(=O)c2ccc(CN3CCN(c4ccccc4)CC3)cc2)cc1`: the inhibition was 9%.

Turning to `COc1ccccc1-n1c(C=C2C(=O)N(Cc3ccccc3)c3ccccc32)nc2ccccc2c1=O`, the inhibition is 9%.

Turning to `CC(C)C(=O)NS(=O)(=O)c1ccc(N)cc1`, the inhibition is 5%.

Consider `COc1ccc(CSCC(=O)N/N=C/c2ccccc2O)cc1`, for which the inhibition is 14%.

Take `COc1ccc(C=C2C(=O)NC(=S)NC2=O)cc1OC(=O)c1cccc2ccccc12`: the inhibition is 26%.

In the case of `COc1ccc(Cl)cc1NC(=O)C(=O)NCc1ccncc1`, the inhibition is 59% (active).

Consider `O=[N+]([O-])c1cccc(-n2nncc2C23CC4CC(CC(C4)C2)C3)c1`, for which the inhibition is 19%.

Take `Cc1ccccc1OCC(=O)Nc1ccc(O)c(-c2nc3ccccc3s2)c1`: the inhibition is 14%.

As to `COc1ccc(/C=C2/C(=O)NC(=O)N(Cc3ccco3)C2=O)cc1C`, the inhibition was 12%.

Turning to `O=C(Nc1ccc([N+](=O)[O-])cc1)c1ccc(-c2cccc(Cl)c2)o1`, the inhibition is 10%.

Turning to `CCOC(=O)N1CCN(C(=O)c2ccc(N(Cc3ccc(Cl)cc3)S(C)(=O)=O)cc2)CC1`, the inhibition was 3%.

Take `C=C(C)c1cccc(C(C)(C)NC(=O)NCc2ccccn2)c1`: the inhibition is 0%.

As for `CCOC(=O)C1=C(C)N=c2s/c(=C\c3ccc(-c4cc(C)c(C)c([N+](=O)[O-])c4)o3)c(=O)n2C1c1cc(OC)ccc1OC` (stereo unspecified), the inhibition is 13%.

For the compound `CSc1nc(-c2ccccc2)c(C#N)c(=O)n1C`, the inhibition is 15%.

In the case of `CCOc1ccc(-c2nc3cc(NC(=S)NC(=O)c4ccccc4Br)ccc3o2)cc1`, the inhibition is 20%.

Consider `CCOC(=O)C1=C(C)N=c2s/c(=C\c3cccc(OCc4ccccc4Cl)c3)c(=O)n2C1c1ccc(Cl)cc1` (stereo unspecified), for which the inhibition is 11%.

In the case of `CCOc1ccc(NC(=O)CN(c2ccc(Br)cc2)S(=O)(=O)c2ccccc2)cc1`, the inhibition was 17%.

With `O=C(N1CCN(C(c2ccccc2)c2ccccc2)CC1)C12CC3CC(CC(C3)C1)C2`, the inhibition is 25%.

As to `CCc1ccc(OCCCN2CCOCC2)cc1`, the inhibition was 3%.

As for `COc1cc2ccccc2cc1C(=O)Nc1ccc(Br)cc1F`, the inhibition is 18%.

Take `O=C(CSc1cc(Cl)ccc1Cl)Nc1cccc(C(F)(F)F)c1`: the inhibition was 9%.

On to `Cc1ccc(S(=O)(=O)/N=C2/C=C(Br)C(=O)c3ccccc32)cc1`, for which the inhibition is 32%.

Consider `COC(=O)c1ccccc1NC(=O)c1cc(=O)[nH]c2ccccc12`, for which the inhibition is 1%.

On to `CS(=O)(=O)N(Cc1ccc(C(=O)Nc2ccccc2C(=O)O)cc1)c1ccccc1`, for which the inhibition was 4%.

For the compound `COc1ccc(OC)c(C(=O)N/N=C/c2ccccn2)c1`, the inhibition was 3%.

Consider `Cc1cc(/C=C2\NC(=O)NC2=O)c(C)n1-c1cccc([N+](=O)[O-])c1`, for which the inhibition was 29%.

For `COc1ccc(OCC(=O)N/N=C/c2ccc(OC)c(Br)c2)cc1`, the inhibition is 2%.

As for `Cc1ccc2cc(C)c(NCc3ccccn3)nc2c1`, the inhibition was 6%.

As to `COc1cc(-c2nc3ccccn3c2/N=C/c2cccc([N+](=O)[O-])c2)ccc1O`, the inhibition is 17%.

Take `O=C(COc1ccc2ccccc2c1)N/N=C/c1ccccc1`: the inhibition is 4%.

For orientation: inhibition means the share of the control response that was lost under treatment.
